Rows were chosen to be rich in hits. Some 3.7% of all compounds tested hit in one or more screens of this group.
GLP-1R inv ag = qHTS of GLP-1 Receptor Inverse Agonists (Inhibition Mode); Glucagon-like peptide 1 receptor (Homo sapiens), P43220; AID 624417, 2012; HEK293 GLP-1R CRE-luciferase, luminescence, 24 h; GLP-1R form is constitutively active; 410,000 tested, 1.6% active; Potency, µM (highest dose often 38.3 µM), without a hit: at the top dose activity change, negative = inhibition, hits mostly inhibitors; also: % is scaled to controls: 0 for no effect and ±100 for the full control effect; nearly all actives have a fitted effect of over 55% in size
Target sequence (P43220 whole entry, looked up): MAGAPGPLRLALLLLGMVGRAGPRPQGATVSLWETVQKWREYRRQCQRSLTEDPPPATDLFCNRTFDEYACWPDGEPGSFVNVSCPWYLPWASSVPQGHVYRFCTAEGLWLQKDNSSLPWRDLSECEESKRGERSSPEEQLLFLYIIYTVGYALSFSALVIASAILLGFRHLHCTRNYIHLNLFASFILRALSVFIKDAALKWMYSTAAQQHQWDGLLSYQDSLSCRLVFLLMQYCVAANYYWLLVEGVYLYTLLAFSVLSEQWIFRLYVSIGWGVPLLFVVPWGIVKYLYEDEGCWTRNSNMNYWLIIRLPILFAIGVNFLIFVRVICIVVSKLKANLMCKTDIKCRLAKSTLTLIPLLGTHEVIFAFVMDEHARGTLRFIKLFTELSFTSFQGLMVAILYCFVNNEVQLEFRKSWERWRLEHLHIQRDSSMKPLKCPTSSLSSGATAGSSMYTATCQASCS
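HEK293 cells stably co-expressing constitutively active GLP-1R and a cAMP-responsive luciferase reporter were seeded in DMEM with 10% Nu serum, given compounds after 12 h, and incubated 24 h at 37 deg C. Luminescence was then read.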
ATXN2 expr inh = Primary qHTS for Inhibitors of ATXN expression | HEK-293 ATXN2-luciferase reporter, luminescence, 24 h | Potency, µM (titrated, usually from 57 µM), for the others: top-dose activity change, negative = inhibition, hits mostly inhibitors | 360,000 tested, 0.72% active | AID 1745845, 2022; also: % is scaled to controls: 0 for no effect and ±100 for the full control effect; nearly all actives have a fitted effect of over 55% in size
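qHTS (up to 57 uM final) was run with 24 h compound exposure of reporter cells at 37 °C. Each well was multiplexed: SteadyGlo luminescence measured ATXN2-luciferase expression after a fluorogenic Gly-Phe-AFC viability readout (25 uM final).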
ATXN viability = Viability Counterscreen for Primary qHTS for Inhibitors of ATXN expression; S2 cells (HEK-293 line with an ATXN2-luciferase reporter) viability, CellTiter-Fluor protease fluorescence, 24 h; Potency, µM (top dose mostly 56.7 µM), hits mostly cytotoxic; 400,000 tested, 0.49% active; AID 651635, 2014; also: nearly all actives have a fitted effect of over 40% in size
HepG2 viability = qHTS for Inhibitors of TGF-b: Cytotox Counterscreen; HepG2 CAGA-GFP viability, ATP luminescence, 18 h; Potency, µM (highest dose often 46.1 µM), for the others: top-dose activity change, negative = cytotoxicity, usual class: cytotoxic; 410,000 tested, 0.76% active
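HepG2 CAGA-GFP cells (1000/well, DMEM with 1% FBS) received compound, then TGF-beta at 500 pg/mL final, and were incubated 18 hours at 37 degrees C. Viability was read by CellTiter-Glo luminescence. Media-only wells were set as complete cell-killing and DMSO as no toxicity.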
GLP-1R agonist = qHTS of GLP-1 Receptor Agonists. Glucagon-like peptide 1 receptor (Homo sapiens), P43220. Potency, µM (titrated, usually from 45.6 µM), without a hit: top-dose activation, usual class: activators. AID 624172, 2012. 380,000 tested, 0.007% active. HEK293 GLP-1R CRE-luciferase, luminescence, 4-6 h; cells express a hypersensitive GLP-1R form; also: % of control where 0% means no effect
TGFb SMAD3 inh = qHTS for Inhibitors of TGF-b; HepG2 CAGA-GFP TGF-b/SMAD3 reporter, GFP fluorescence, 18 h; TGF-beta stimulated, 500 pg/mL final; Potency, µM (highest dose often 46.1 µM), for the others: at the top dose activity, negative = inhibition, usual class: inhibitors; 410,000 tested, 1.2% active; AID 588855, 2011; also: % is scaled to controls: 0 for no effect and ±100 for the full control effect; nearly all actives have a fitted effect of over 65% in size
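Using HEPG2 CAGA-GFP reporter cells at 1000 cells/well, we pinned test compounds, stimulated with recombinant TGF-beta (500 pg/mL final) and measured total well GFP after 18 h.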
* hit, by the source's call. Calls follow the shape of the dose curve; as a rule, active = well fitted curve in the direction sought with a large enough effect; inconclusive = small, poorly fitted or top-dose-only effect, or another doubt; inactive = no such curve, though single readings can be large; an effect the other way counts as inactive or inconclusive. Potency is read from the fitted curve at half-maximal effect.

What do the screens show for `CCOc1cc(/C=N/O)ccc1OCc1ccc([N+](=O)[O-])cc1`?
GLP-1R inv ag: 10%; ATXN2 expr inh: 11%; ATXN viability: inactive; HepG2 viability: -10%; GLP-1R agonist: 11%; TGFb SMAD3 inh: 10%

Results for CCN1CCCC1CNC(=O)c1cnn(-c2nccc(-c3ccco3)n2)c1C1CC1 (stereo not drawn) ?
ATXN viability: inactive

What do the screens show for `CCN1CC(CN(C)Cc2cn(-c3ccc(C)cc3)nc2-c2ccc(F)cc2)CC1=O` (stereo not drawn)?
GLP-1R inv ag: inconclusive; ATXN2 expr inh: -34%; ATXN viability: inactive; HepG2 viability: -1%; GLP-1R agonist: 13%; TGFb SMAD3 inh: -1%

How did COC(=O)c1c(SC)nc2ccccc2c1OCc1ccc(C)cc1C do in these assays?
GLP-1R inv ag: inconclusive; ATXN2 expr inh: -2%; ATXN viability: inactive; HepG2 viability: -31%; TGFb SMAD3 inh: -39%

What do the screens show for `CC(C)C[C@@H](NC(=O)[C@@H](Cc1ccccc1)NC(=O)c1cnccn1)B(O)O`?
GLP-1R agonist: 10%

Results for CCCOc1ccc(C(=O)NNC(=S)NC(=O)CC)cc1 ?
GLP-1R inv ag: 0%; ATXN2 expr inh: 28µM*; HepG2 viability: -10%; GLP-1R agonist: -17%; TGFb SMAD3 inh: -23%

Results for COc1cc(OC)c(/C=C/c2cc3c4ccccc4ccc3[n+](C)c2)c(OC)c1 ?
HepG2 viability: -20%; TGFb SMAD3 inh: -4%

What do the screens show for `CC(=O)Nc1cc(-c2cccc(F)c2)cn2c(-c3ccc(F)c(Cl)c3)cnc12`?
GLP-1R inv ag: inconclusive; ATXN2 expr inh: -30%; ATXN viability: inconclusive; HepG2 viability: -46%; GLP-1R agonist: 1%; TGFb SMAD3 inh: 18µM*

Results for O=C(NC1CC(=O)N(c2cccc(F)c2)C1)C(c1ccccc1)c1ccccc1 (stereo not drawn) ?
GLP-1R inv ag: inconclusive; HepG2 viability: -19%; TGFb SMAD3 inh: 0%

Results for Cc1ccc(C)c(N2CCN(c3nc4ccccc4c(=O)n3-c3ccc(Cl)cc3)CC2)c1 ?
GLP-1R inv ag: -14%; HepG2 viability: -13%; TGFb SMAD3 inh: -26%

Results for Cc1ccc(-c2cc(N)n(Cc3ccc(Cl)cc3)n2)cc1 ?
GLP-1R inv ag: 11µM*; ATXN2 expr inh: -2%; ATXN viability: inactive; HepG2 viability: 3%; GLP-1R agonist: 0%; TGFb SMAD3 inh: -28%

Results for CCC(C(=O)Nc1cc(OC)ccc1OC)n1nc(-c2ccccc2)c2c(c1=O)CCCC2 (stereo not drawn) ?
GLP-1R inv ag: 13µM*; ATXN2 expr inh: inconclusive; ATXN viability: inconclusive; HepG2 viability: -20%; TGFb SMAD3 inh: inconclusive

What do the screens show for `CCn1c2ccccc2c2cc(/C=C(/C#N)C(N)=S)ccc21`?
GLP-1R inv ag: inconclusive; ATXN2 expr inh: 3.5µM*; ATXN viability: inconclusive; HepG2 viability: -57%; GLP-1R agonist: -10%; TGFb SMAD3 inh: 4µM*

Results for CCOC(=O)N1CCN(c2nc(CN3CCCCC3CCO)nc3c(C)cccc23)CC1 (stereo not drawn) ?
ATXN viability: inactive

What do the screens show for `COc1ccc(C2=C(Nc3ccc(C)c(C)c3)c3ccccc3C2=O)cc1`?
GLP-1R inv ag: -13%; ATXN2 expr inh: 3%; ATXN viability: inactive; HepG2 viability: -21%; TGFb SMAD3 inh: -22%

Results for Oc1ccc(N=Nc2ccccc2)o1 ?
GLP-1R inv ag: inconclusive; ATXN2 expr inh: -19%; ATXN viability: inconclusive; HepG2 viability: 13µM*; GLP-1R agonist: -4%; TGFb SMAD3 inh: inconclusive

How did Cn1c(=O)n(C)c2cc(NS(=O)(=O)c3ccc(C(C)(C)C)cc3)c(NCc3ccccc3)cc21 do in these assays?
GLP-1R inv ag: 6%; ATXN2 expr inh: 29%; ATXN viability: inconclusive; HepG2 viability: -42%; TGFb SMAD3 inh: inconclusive

Results for CCCc1cnc(NCCNCC(O)COc2ccc(Cl)c(Cl)c2)nc1 (stereo not drawn) ?
GLP-1R inv ag: 5µM*; ATXN2 expr inh: inconclusive; ATXN viability: inconclusive; HepG2 viability: 20µM*; GLP-1R agonist: 3%; TGFb SMAD3 inh: inconclusive

What do the screens show for `O=C(CSc1nc(-c2ccccc2)cn1-c1ccccc1F)Nc1ccc(F)cc1`?
GLP-1R inv ag: inconclusive; ATXN2 expr inh: -38%; ATXN viability: inconclusive; HepG2 viability: -21%; TGFb SMAD3 inh: 14µM*

What do the screens show for `C=C1C(=O)OC2C1C(OC(=O)C(C)=CC)CC(=C)C1C(O)C3OC3(C)C21O` (stereo not drawn)?
GLP-1R inv ag: inconclusive; ATXN2 expr inh: -2%; ATXN viability: inactive; HepG2 viability: -10%; GLP-1R agonist: 0%; TGFb SMAD3 inh: 0%

How did O=C1C2C(c3ccccc3)CC=CC2[C@H](c2cccc([N+](=O)[O-])c2)N1Cc1ccccc1 (stereo partly drawn) do in these assays?
GLP-1R inv ag: 10µM*; ATXN2 expr inh: -4%; ATXN viability: inactive; HepG2 viability: -4%; GLP-1R agonist: -5%; TGFb SMAD3 inh: -4%

Results for CC(C)c1cnc2c(c1SCC(=O)NCc1ccccc1Cl)c(=O)n(C)c(=O)n2C ?
GLP-1R inv ag: 8%; HepG2 viability: 1%; TGFb SMAD3 inh: 0%

How did CNC(=S)N/N=C/c1cc(C)ccc1C do in these assays?
GLP-1R inv ag: inconclusive; ATXN viability: inconclusive; HepG2 viability: -9%; GLP-1R agonist: 7%; TGFb SMAD3 inh: -17%

What do the screens show for `C[C@@H]1[C@H](c2ccccc2)OCCS(=O)(=O)N1Cc1cccc(C(F)(F)F)c1`?
HepG2 viability: -31%; TGFb SMAD3 inh: inconclusive

Assay outcomes deposited in PubChem BioAssay by National Center for Advancing Translational Sciences (NCATS).
